The values that follow come from PubChem BioAssay.

A number with no mark means an inactive call.

The experiment in a line: plasmodial surface anion channel blockers, osmotic lysis – cell-based, P. falciparum Indochina, OD700, 18 h, primary screen (AID 1157). Particulars: P. falciparum Indochina infected erythrocytes, osmotic lysis OD700, 18 h; higher = more signal, called active from +8 up or from −8 down.
Regarding `COC(=O)C1(Cc2ccccc2)C=C2C(=C(C(C)C)C(=O)C2C)CN1` (stereo not given), the z-score is 0.592.
Turning to `Cc1c(NC(=O)/C(C#N)=C/C=C/c2ccccc2[N+](=O)[O-])c(=O)n(-c2ccccc2)n1C`, the z-score was 0.0839.
The value for `[N-]=[N+]=NCc1ccccc1C[C@@]1(C(=O)NCCN2CCOCC2)N=C(c2ccc(OCCCO)cc2)O[C@@H]1c1ccccc1N=[N+]=[N-]` was 2.46; that for `C[n+]1ccc(CCCO)cc1` was 0.131; that for `CN1C(=O)C2C=CC(C(O)c3c(F)cccc3Cl)N(Nc3ccccc3)C2C1=O` (stereo not given) was 1.12.
The value for `C=C[C@@H](C)[C@H](OC(=O)Nc1ccc(SC)cc1)c1ccc(OCCO)cc1` was 1.75.
On to `CC(C)C(O)C1C=CC2C(=O)N(C)C(=O)C2N1N(c1ccccc1)c1ccccc1` (stereo not given), for which the z-score was 1.05.
Take `O=C1c2ccccc2[C@](Cc2ccccc2I)(C(=O)NCc2ccccc2)[C@H](c2ccc(CO)cc2)N1C1CCCCC1`: the z-score was -1.34.
The same measure for `CC(=O)n1cc(C(O)C2C=CC3C(=O)N(Cc4ccccc4)C(=O)C3N2n2cnnc2)c2ccccc21` (stereo not given): 1; for `COc1cc2c(cc1OC)CN(C(=O)[C@H]1[C@@H]3C(=O)O[C@@H](c4ccccc4)[C@@H](c4ccccc4)N3[C@@H](c3ccc(OCCO)cc3)[C@]13C(=O)Nc1ccc(C#CC4(O)CCCCCC4)cc13)CC2`: 1.35; for `O=c1cccc(-c2ccc(C(F)(F)F)cc2)o1`: 1.1.
The value for `COc1ccc(C(O)C2C=CC3C(=O)N(Cc4ccccc4)C(=O)C3N2n2cnnc2)c2ccccc12` (stereo not given) was -1.58; that for `CC(C)(C)OC(=O)CC[C@]1(C(=O)NCCN2CCOCC2)N=C(c2ccc(OCCCO)cc2)O[C@H]1c1ccccc1N=[N+]=[N-]` was 6.62; that for `C=CC[C@H](OC(=O)Nc1ccc(OC)cc1)c1ccc(O)c2ccccc12` was 0.328.
The same measure for `COC(=O)[C@@]1(Cc2ccc(OC)cc2)[C@H]2c3cc(C(=O)N4CCCC4)n(CCc4cc5ccccc5[nH]4)c3C[C@H]2CN1C(=O)c1ccccc1`: 1.11; for `COc1ccc(CCNC(=O)[C@@]2(Sc3ccc(C)cc3)CC(=O)N(Cc3cc(C(F)(F)F)cc(C(F)(F)F)c3)[C@@H]2c2ccc(CO)cc2I)cc1`: 0.132; for `COc1ccc(C(O)C2C=CC3C(=O)N(C)C(=O)C3N2N2CCCCC2)cc1` (stereo not given): 1.25.
Take `COc1ccc([Si](C)(C)[C@@H]2[C@@H](CC(=O)N3CCC[C@H]3CO)O[C@]3(C(=O)N(Cc4ccc(N5C(=O)c6cccc7cccc5c67)cc4)c4ccccc43)[C@H]2C)cc1`: the z-score was 0.918.
The value for `O=C1c2ccccc2[C@@]2(Cc3ccccc3N(C3CC3)C2=O)[C@H](c2ccc(CO)cc2)N1C1CCCCC1` was 0.181.
The same measure for `CCOC(=O)C1=CC[C@@H](c2cc(Cl)ccc2Cl)N(S(=O)(=O)c2ccc(C)cc2)[C@H]1c1ccc(OC)cc1`: 0.826.
The value for `CC=CC(O)C1C=CC2C(=O)N(C)C(=O)C2N1N1CCCCC1` (stereo not given) was 0.801; that for `C=C(C(=O)CC[C@H](OC(C)=O)c1cccc(OCCO)c1)C(C)C` was -1.7.
For the molecule `CC(C)C(=C=CC[C@H](O)c1ccc(OCCO)cc1)C[C@H](O)c1cc(Cl)cc(Cl)c1O`, the z-score is 1.24.
With `COc1ccc(C#Cc2ccc3c(c2)[C@]2(C(=O)N3)[C@H](C(=O)N3CCc4cc(OC)c(OC)cc4C3)[C@H]3C(=O)O[C@H](c4ccccc4)[C@H](c4ccccc4)N3[C@@H]2c2ccc(O)cc2)cc1`, the z-score was 0.296.
The same measure for `CN1C(=O)[C@@]2(CCS(=O)(=O)c3ccccc3)N=C(c3ccc(OCCCO)cc3)O[C@H]2c2ccccc21`: 0.914.
Regarding `CC[C@H]1C2=C3C(CC[C@H]4C(OCc5ccc(F)cc5C(F)(F)F)OC[C@](C)([C@@H]34)N(C(=O)OC(C)(C)C)C2)C2COC(=O)OCC21` (stereo not given in full), the z-score is 0.91.
The same measure for `Cc1ccc(S[C@]2(C(=O)NCc3ccccc3)CC(=O)N(C(C)C)[C@@H]2c2ccc(CO)cc2I)cc1`: 0.301; for `Cc1ccc(C(C)CC(O)C2C=CC3C(=O)N(c4ccccc4)C(=O)C3N2Nc2ccc(C(C)C)cc2)o1` (stereo not given): 0.631.
The value for `COCCOC(=O)N1C(=O)[C@@]2(c3cc(C#Cc4ccc(OC)cc4)ccc31)[C@H](C(=O)NC[C@H](O)c1ccccc1)[C@H]1C(=O)O[C@H](c3ccccc3)[C@H](c3ccccc3)N1[C@@H]2c1ccc(O)cc1` was 0.704; that for `COCCOC(=O)N1C(=O)[C@@]2(c3cc(C#CC4(O)CCCCCC4)ccc31)[C@H](C(N)=O)[C@H]1C(=O)O[C@H](c3ccccc3)[C@H](c3ccccc3)N1[C@@H]2c1ccc(O)cc1` was -0.125.
The same measure for `CC1CC/C=C\[C@H]2OC34C=CCN(C(C)C)C(=O)[C@H]3N(CCCCCO)C(=O)[C@@H]4C2C(=O)O1` (stereo not given in full): 0.427.
As for `CCOC(=O)C1=CC[C@@H](c2ccccc2)N(S(=O)(=O)c2ccc(C)cc2)C1`, the z-score was 0.509.
Turning to `CCN(CC)c1ccc(N2CC=CC34O[C@@H]5/C=C\CCC(C)OC(=O)C5[C@H]3C(=O)N(CCO)[C@@H]4C2=O)cc1` (stereo not given in full), the z-score is 0.162.
The same measure for `C=CCOC(=O)[C@H]1[C@@H]2C(=O)O[C@@H](c3ccccc3)[C@@H](c3ccccc3)N2[C@@H](c2ccc(OCCOC(=O)[C@H]3C[C@H]4C(=O)N[C@@H](CCCC[N+](C)(C)C)C(=O)N4[C@H]3c3cccc(OCCO)c3)cc2)[C@]12C(=O)Nc1ccc(I)cc12`: 1.68; for `O=C1C[C@@](C(=O)NCC(F)(F)F)(c2ccc([N+](=O)[O-])cc2)[C@@H](c2ccc(CO)cc2)N1C1CCCCC1`: -0.0879.
